TDP1 cell CPT – growth inhibition of DT40 Tdp1-/-;hTDP1 cells with camptothecin (screen for TDP1 inhibitors) | 420,000 compounds, 12% hits | AID 686979 | Potency, µM (titrated, usually from 46.2 µM), for the others: top-dose activity change, negative = growth inhibition, usual class: inhibitors | chicken DT40 Tdp1-/-;hTDP1 cells + 20 nM CPT, ATP luminescence, 48 h; note: potency is the fitted concentration of half-maximal effect; nearly all actives have a fitted effect of over 55% in size
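Chicken DT40 Tdp1-/- cells stably complemented with human TDP1 were seeded at 400 cells/well in medium containing 20 nM camptothecin, exposed to pin-transferred compounds, and grown at 37 °C for at least 48 hr. Viability was read as ATP luminescence.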
TDP1 block – TDP1 (human) enzyme inhibition. 350,000 compounds, 0.28% hits. recombinant TDP1, AlphaScreen DNA substrate cleavage. Potency, µM (titrated, usually from 130 µM), for inactives: at the top dose activity change, negative = inhibition, most hits filed as inhibitors. Q9NUW8; note: potency is the fitted concentration of half-maximal effect; nearly all actives have a fitted effect of over 40% in size
Target sequence (Q9NUW8 whole entry, looked up): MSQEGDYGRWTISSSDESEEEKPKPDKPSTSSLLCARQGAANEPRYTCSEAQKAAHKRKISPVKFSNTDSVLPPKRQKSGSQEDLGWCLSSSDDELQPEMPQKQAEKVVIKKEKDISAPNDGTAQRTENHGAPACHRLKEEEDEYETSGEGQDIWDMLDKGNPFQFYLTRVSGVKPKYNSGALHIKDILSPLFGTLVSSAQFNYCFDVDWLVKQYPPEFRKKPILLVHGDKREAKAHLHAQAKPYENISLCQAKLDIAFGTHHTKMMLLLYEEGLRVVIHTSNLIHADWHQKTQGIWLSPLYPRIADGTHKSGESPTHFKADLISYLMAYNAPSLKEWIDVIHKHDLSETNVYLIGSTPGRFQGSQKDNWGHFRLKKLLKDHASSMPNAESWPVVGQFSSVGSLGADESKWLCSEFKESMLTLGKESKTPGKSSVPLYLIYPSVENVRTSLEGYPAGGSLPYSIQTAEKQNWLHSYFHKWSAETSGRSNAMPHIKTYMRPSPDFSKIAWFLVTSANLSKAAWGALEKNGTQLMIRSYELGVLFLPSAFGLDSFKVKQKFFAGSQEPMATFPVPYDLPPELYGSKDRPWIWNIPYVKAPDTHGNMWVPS
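Recombinant human Tdp1 (E. coli-expressed, 1 nM final) preincubated with compounds 15 min at room temperature, then 5'-biotin/3'-phosphotyrosine-FITC DNA substrate (15 nM final) added for 5 min. AlphaScreen beads (10 ug/ml final) added 10 min; cleavage lowers signal.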
TDP1 cell noCPT – qHTS for Inhibitors of human tyrosyl-DNA phosphodiesterase 1 (TDP1): qHTS in cells in absence of CPT. DT40 Tdp1-/- hTDP1 cells, no CPT, ATP luminescence, 48 h. Potency, µM (doses to about 46.2 µM), inactives show at the top dose activity change, negative = growth inhibition, usual class: inhibitors. 420,000 compounds, 15% hits. AID 686978, 2013; note: potency is the fitted concentration of half-maximal effect; nearly all actives have a fitted effect of over 55% in size
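A cellular qHTS used chicken DT40 cells lacking endogenous Tdp1 but carrying stably transfected human TDP1. Compounds were applied without camptothecin, and cell growth kinetics were judged by ATP-dependent luminescence after ≥48 hr.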
IL1B secr inh – inflammasome signaling inhibition, IL-1 beta readout; activity change, % at 57.5 µM; THP-1 LPS/ATP IL-1B secretion, AlphaLISA, 16 h; stronger effect = lower value; 360,000 compounds, 4.7% hits; in the data active = activity change below about -50%; inconclusive = mostly about -30% to -49%
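THP-1 cells pretreated 1 hr with compounds (up to 57.5 uM final), then stimulated with LPS (250 ng/mL final) plus ATP (1.25 mM final); secreted IL-1B measured by AlphaLISA after 16 hr, decreased signal indicating inhibition.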
ELG1 repair inh – inhibitors of ELG1-dependent DNA repair in HEK293T cells. HEK293T ELG1-luciferase reporter, luminescence, 16 h; DNA damage induced by 5-fluorouridine. Potency, µM (titrated, usually from 46.1 µM), for inactives: at the top dose activity change, negative = inhibition, most hits filed as inhibitors. 330,000 compounds, 2.3% hits. AID 504467; note: potency is the fitted concentration of half-maximal effect; nearly all actives have a fitted effect of over 55% in size
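Luminescence from the luciferase reporter, measured 30 min after ONE-Glo reagent at room temperature, was the read-out. Beforehand, 2,000 cells per well were exposed for 16 hr at 37 °C to 5-fluorouridine together with compound or vehicle.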
Giardia killer – Giardia lamblia killing | Giardia lamblia trophozoite viability | activity change, % at 7.66 µM, hits read low | 340,000 compounds, 0.15% hits; in the data active = activity change below about -80%; inconclusive = between about -30% and that limit;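 note: parasites exposed to compound for two days anaerobically before the ATP read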
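ATP-content bioluminescence gauges trophozoite survival. Cells (100/well) receive compound and incubate anaerobically for 48 hrs at 37 deg C; detection reagent follows for 15-30 min at room temperature.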
* hit, by the source's call; u = inconclusive; x = not tested or not shown; [ ] = another dose, or the depositor's remark. Shown are actives, neighbours in structure and some others; about 19% of the full set was active somewhere. Unless noted, calls come from the whole dose curve; as a rule, active = well fitted curve in the direction sought with a large enough effect; inconclusive = small, poorly fitted or top-dose-only effect, or another doubt; inactive = no such curve, though single readings can be large; an effect the other way counts as inactive or inconclusive. % is set by controls: 0 for no effect and ±100 for the full control effect.

SMILES	TDP1 cell CPT	TDP1 block	TDP1 cell noCPT	IL1B secr inh	ELG1 repair inh	Giardia killer
Cc1ccc(S(=O)(=O)N(C)CC(=O)Nc2nnc(CC(C)C)s2)cc1	-29%	1%	5%	38	-7%	1
Cc1ccc(Cn2c(CCCO)nc3ccccc32)cc1	u	x	u	8	5%	13
COc1cc(C=CC(=O)OCC=Cc2ccc3c(c2)OCO3)cc(OC)c1OC	u	x	u	-9	x	-9
COc1ccc(/C=C2\SC(=S)N(CC(=O)OCC(=O)Nc3ccc(C)cc3Cl)C2=O)cc1	-20%	x	-24%	-6	2%	-4
COc1ccc2cc(C(C)C(=O)Nc3cccc(S(=O)(=O)N(C)C)c3)ccc2c1 (centres undefined)	u	x	23µM*	-17	u	1
CC1CCC2(CC1)NC(=O)N(CC(=O)Nc1cccc(S(=O)(=O)N3CCCCC3)c1)C2=O (centres undefined)	u	4%	23µM*	-4	-9%	-12
CC(O)(c1cccnc1)c1nc(/C=C/c2ccccc2)cs1 (centres undefined)	u	x	21µM*	41	x	x
CCOc1ccc(NC(=O)C2CCN(S(=O)(=O)c3ccc4c(c3)oc(=O)n4C)CC2)cc1	-14%	4%	-12%	x	x	x
COc1cc(O)c(C(=O)c2ccccc2)cc1S(=O)(=O)O	1%	3%	5%	x	x	x
COCCN(CCOC)C(=S)Nc1ccccc1	5%	-1%	-19%	-1	18%	4
COc1ccc(S(=O)(=O)N2CCCCCC2)cc1C(=O)Nc1ccc(C)cn1	-5%	x	u	-11	-11%	-13
COc1cc(C)nc(N2CCCC(C(=O)Nc3ccccc3Br)C2)n1 (centres undefined)	-4%	-5%	15%	51	-18%	-11
COc1ccc2c(c1)C(c1cc(OC)c(OC)c(OC)c1)CC(=O)O2 (centres undefined)	x	6%	x	x	x	x
CCOC(=O)c1cccc(Nc2ncnc3ccc(C)cc23)c1	15µM*	2%	21µM*	-15	u	4
CCN1CCN(CC(O)COc2cccc(OC)c2)CC1 (centres undefined)	6%	6%	5%	20	2%	-5
COc1ccc(/C=N/NC(=O)c2sccc2OCc2ccc(F)cc2)cc1OC	16µM*	3%	23µM*	10	u	7
Cc1ccc(C)n1-c1nnc(N2CCC(C(=O)Nc3ccccc3Br)CC2)s1	u	0%	16µM*	x	x	x
O=C1C=CC(=O)N1CCCCCCN1C(=O)C=CC1=O	1.5µM*	5%	2.1µM*	-98*	23µM*	-18
O=C(O)c1ccc2oc(=O)c(S(=O)(=O)c3ccc(F)cc3)cc2c1	-1%	x	4%	-1	22%	7
CN(Cc1ccccc1)C(=O)c1cccc(NC(=O)C2CCCN(C(=O)OC(C)(C)C)C2)c1 (centres undefined)	18µM*	1%	16µM*	-2	26µM*	12
COC(=O)[C@@]1(Cc2ccc(F)cc2)[C@H]2c3cc(C(=O)N4CCCC4)n(CCF)c3C[C@H]2CN1C(=O)c1ccccc1	23µM*	-7%	23µM*	u	x	x
CNC(=S)N1N=C(c2ccc(C)cc2)CC1c1cc(OC)ccc1OC (centres undefined)	u	4%	9.2µM*	0	-5%	-1
CCOc1ccc(-c2cc(C(=O)N/N=C(\C)c3cccnc3)c3ccccc3n2)c(OCC)c1	15µM*	2%[56.1 µM]	u	24	u	-9
COc1ccccc1CN1CCC2(CC1)CCN(C(=O)c1cccn1C)CC2	4%	x	u	x	x	x
Cc1ccc(NS(=O)(=O)c2cc([N+](=O)[O-])ccc2NNC(=S)Nc2cc(C)ccc2C)c(C)c1	u	8%	21µM*	-67*	u	-11
SMILES	TDP1 cell CPT	TDP1 block	TDP1 cell noCPT	IL1B secr inh	ELG1 repair inh	Giardia killer
Cc1ccc(C)c2c3c([nH]c12)-c1nonc1CC3	-1%	4%	u	19	-10%	-13
CO[C@@H]1[C@@H](OC)[C@H](C)[C@@](O)(CC(=O)O)O[C@H]1[C@H](C)[C@H]1O[C@@]2(CC[C@@](C)([C@H]3CC[C@@](C)([C@@H]4O[C@@H]([C@H]5O[C@](C)(O)[C@H](C)C[C@@H]5C)C[C@@H]4OC4C[C@H](OC)[C@@H](OC)[C@H](C)O4)O3)O2)C[C@H](O)[C@H]1C (some centres undefined)	0.6µM*	x	0.34µM*	x	x	x
Cc1cc(C)c(NC(=O)/C(=C/c2ccccc2)c2ccccc2)c(C)c1	23µM*	-14%	21µM*	0	10%	22
CN1CCN(CCOc2ccc(-c3ccccc3)cc2)CC1	u	7%	u	-59*	u	-17
C=CCCN(Cc1ccc(OC)cc1)S(=O)(=O)c1ccccc1Br	x	-13%	x	x	x	-9
Cc1ccc(CNC(=S)Nc2ccc(NS(=O)(=O)c3ccc(C)cc3)cc2)cc1	u	1%	23µM*	0	u	-13
Cc1cc(C)cc(N(C(=O)c2nsc(Cl)c2Cl)C(C(=O)NC2CCCC2)c2ccc(O)cc2)c1 (centres undefined)	-80%	5%	u	-80*	-28%	4
CCn1c(N2CCN(S(=O)(=O)c3ccccc3C(F)(F)F)CC2)nc2ccccc21	u	3%	16µM*	-52*	u	7
CCCn1nc(NC(=O)c2cccs2)c2cc3ccccc3nc21	u	x	u	-2	u	-1
Cc1ccc(NC(=O)COc2ccccc2)cc1Cl	30%	x	-29%	-51*	18%	14
CC(C)(C)NS(=O)(=O)c1ccc(NC(=O)c2cc(-c3ccccc3)nc3ccccc23)cc1	u	0%	0%	-3	23µM*	10
Cc1cc(C)n(CCc2nc3c4ccccc4nc(SCc4ccc(F)cc4)n3n2)n1	4%	0%	10%	x	x	x
Cc1ccc(C)c(N2CCN(C(=O)C3CCN(c4nnc(N5CCCC5=O)s4)CC3)CC2)c1	23µM*	5%	u	u	15µM*	-21
C[C@H](N)C(=O)N1CCC(C(=O)N[C@@H](Cc2ccccc2)C(=O)Nc2ccc(F)cc2)CC1	-2%	x	-8%	-5	10%	-15

Assay outcomes deposited in PubChem BioAssay by National Center for Advancing Translational Sciences (NCATS).
